One molecule from PubChem BioAssay (NCATS) can be followed below.

Each structure is given as a SMILES string. Values without a mark were called inactive. Results filed as inconclusive are left out. Activity calls are given as the source filed them. Unless noted, calls follow the shape of the dose curve; as a rule, active = well fitted curve in the direction sought with a large enough effect; inconclusive = small, poorly fitted or top-dose-only effect, or another doubt; inactive = no such curve, though single readings can be large; an effect the other way counts as inactive or inconclusive.

The nature of test [1]: qHTS of Nrf2 Activators: LOPAC Validation (AID 624149). Also: 0% is about no effect. Put shortly:
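Luminescence read-out of ARE-luciferase activation: AREc32_Fluc cells treated with compounds for 24 hr at 37 deg C, then lysed with Steady-Glo for 30 min at room temperature before reading.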
(In general: Quantitative high-throughput screening tests each substance at several concentrations.)

Test [2] in a line: HTS Assay for Allosteric Antagonists of the Human D2 Dopamine Receptor: Hit Validation in HTRF (AID 624455).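 Also: stable D1 dopamine receptor cell line scored for blocking the D1 response; % is scaled to controls: 0 for no effect and ±100 for the full control effect.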 The method in brief:
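First, antagonism was screened by calcium flux in a force-coupled, inducible Hek293 Trex D2 line challenged with EC80 dopamine. Hits then went into an HTRF assay in cells stably expressing D1, testing inhibition of the D1 response.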
(In TR-FRET formats the signal depends on donor and acceptor labels being close together.)

Test [3] deals with Arylsulfatase A (Homo sapiens) (UniProt P15289). Kind of test: qHTS screen for enhancers of Arylsulfatase A (ASA1): LOPAC Validation Assay (AID 720538). Also: potency is read from the fitted curve at half-maximal effect. Put shortly: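 First, ASA-I179S fibroblasts from an MLD patient adhered for 6 hrs. Next, compounds were added for 48h. Then pNCS substrate (0.5mM final) with lysis buffer reacted 14h at room temperature before NaOH stop and fluorescence measurement.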

The nature of test [4]: qHTS for compounds that reverse cellular toxicity of Amyloid beta (A-beta) peptide in yeast: LOPAC Validation Assay (AID 720559).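 Also: plate controls were DMSO for no effect and equimolar ferric chloride plus clioquinol rescue for full effect.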 The method in brief:
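Activity is expressed relative to DMSO and an equimolar ferric chloride/clioquinol mix. Compounds were pinned into medium with A-beta-expressing yeast, grown 48 hr at 30 C, then read by absorbance at 600 nm.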

The nature of test [5]: qHTS for Activators of Parkin Expression: LOPAC Validation Assay (FLuc Reporter) (AID 720573;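 also: 0% = DMSO and 100% = positive control compounds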). Put shortly: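 A neuronal cell line harbouring FLuc and NLuc reporters behind the Parkin promoter was exposed to compounds for 24 h. Firefly luciferase signal, measured after 10 min with detection reagent, was scaled to DMSO and positive-control wells.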
The target of test [6] is T1, Hexokinase-4 (Homo sapiens) + Glucokinase regulatory protein (Homo sapiens) (UniProt P35557+Q14397). The test is described as follows: qHTS assay for inhibitors of recombinant human GCK-GKRP interaction: Diaphorase-coupled assay (AID 743205). The method in brief: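 Inhibitors of the GCK–GKRP complex relieve GKRP suppression of GCK, detected through a G6PDH–diaphorase cascade reducing resazurin. Human GST-GCK and FLAG-GKRP are used at 10 nM with 5 mM glucose and 0.4 mM ATP.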

The target of test [7] is T1, Hexokinase-4 (Homo sapiens) + Glucokinase regulatory protein (Homo sapiens). Kind of test: qHTS assay for inhibitors of recombinant human GCK-GKRP interaction: ADP-Glo assay (AID 743206).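 Also: plate controls were DMSO plus enzyme for no effect and no enzyme for full effect.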 Put shortly:
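GST-GCK and FLAG-GKRP (15 nM each in the dispensed mix, with 2 uM S6P) react with 0.4 mM ATP and 5 mM glucose (final) in Hepes pH 7.6 for 60 min at room temperature. ADP is measured by ADP-Glo luminescence.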

Test [8] has the same target. The test is described as follows: qHTS assay for inhibitors of recombinant human GCK-GKRP interaction: HTRF assay (AID 743207).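 Also: 0% = DMSO with GCK present and -100% = DMSO wells lacking GCK.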 The method in brief:
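Steps: dispense GCK–GKRP complex (5 nM each, GST- and FLAG-tagged) with 2 uM S6P; pin in compounds; add XL665/Eu-cryptate-labelled antibodies; incubate 60 min at room temperature; read time-resolved FRET at 665 and 615 nm.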

A short description of test [9]: Natriuretic polypeptide receptor (hNpr1) antagonism - Pilot counterscreen GloSensor control cell line (AID 1347045; calls by dose curve; also: potency is read from the fitted curve at half-maximal effect). The method in brief: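 Luminescence was read before and 20 min after adding 50 uM SNP, which stimulates soluble guanylyl cyclase. The HEK293 cells expressing the GloSensor cGMP sensor had been preloaded with 2% reagent for 2 h and treated with compound.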

In test [10] the target is Atrial natriuretic peptide receptor 1 (Homo sapiens) (UniProt P16066). Kind of test: Natriuretic polypeptide receptor (hNpr1) antagonism - Pilot screen (AID 1347049; calls by dose curve;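 also: agonist-evoked cGMP luminescence read 20 min after hNppA addition; potency is read from the fitted curve at half-maximal effect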). The method in brief:
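HEK293 cells co-expressing hNpr1 and the GloSensor pGS-40F cGMP luciferase sensor were preloaded with 2% GloSensor reagent for 2 h. Compounds were added for 30 min at room temperature, then cells were stimulated with 0.1 nM hNppA for 20 min before luminescence readout.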

The target of test [11] is Atrial natriuretic peptide receptor 2 (Homo sapiens) (UniProt P20594). Kind of test: Natriuretic polypeptide receptor (hNpr2) antagonism - Pilot subtype selectivity assay (AID 1347050; calls by dose curve; also: potency is read from the fitted curve at half-maximal effect). Put shortly: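 cGMP-sensor HEK293/hNpr2 cells; 2% GloSensor reagent 2 h RT; compounds 30 min; baseline luminescence read; 1 nM hNppC agonist 20 min RT; final luminescence read by CCD camera. Antagonism = reduced post-agonist signal.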

In test [12] the target is T2, Tyrosine-protein phosphatase non-receptor type substrate 1 (Homo sapiens) + Leukocyte surface antigen CD47 (Homo sapiens) (UniProt P78324+Q08722). The test is described as follows: CD47-SIRPalpha protein protein interaction - LANCE assay qHTS validation (AID 1347057; active = well fitted curve in the direction sought with a large enough effect in the signal ratio, with a control signal flat, not every such curve was filed as active; the % refers to the signal ratio; also: series mostly up to about 38 µM; 0% is about no effect). Put shortly:
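First, His-tagged CD47 and Eu-labelled anti-His antibody met the compound for 30 min; next, site-specifically biotinylated SIRPalpha was added for 30 min; finally streptavidin-APC was added before reading the TR-FRET ratio.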

The target of test [13] is T2, Tyrosine-protein phosphatase non-receptor type substrate 1 (Homo sapiens) + Leukocyte surface antigen CD47 (Homo sapiens). Kind of test: CD47-SIRPalpha protein protein interaction - HTRF assay qHTS validation (AID 1347058; active = well fitted curve in the direction sought with a large enough effect in the signal ratio, not every such curve was filed as active; the % refers to the signal ratio; also: series mostly up to about 38 µM; 0% is about no effect). Put shortly: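 TR-FRET read (Ch1/Ch2 ratio) of soluble extracellular CD47 and Avi-biotinylated SIRPalpha domains in PBS pH 7.4 with 0.05% IGEPAL; 7-point compound titration. Sequential 30 min room-temperature steps; non-biotinylated SIRPalpha as control inhibitor.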

For test [14] the target is unchanged. Kind of test: CD47-SIRPalpha protein protein interaction - Alpha assay qHTS validation (AID 1347059). Put shortly:
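Soluble extracellular domains: Avi-tag biotinylated SIRPalpha (25 nM) preincubated 30 min RT with compound, then 6His-CD47 (12.5 nM) 30 min; Ni-NTA acceptor and streptavidin donor beads (10 ug/mL) 30 min, AlphaScreen read. PBS pH 7.4, 0.05% IGEPAL.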

Test [15] concerns the target Parathyroid hormone/parathyroid hormone-related peptide receptor (Homo sapiens) (UniProt Q03431). The test is described as follows: qHTS for PTHR1 Agonists: Optimization Screen against the NCGC LOPAC library (AID 1347079).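 Also: GloSensor cAMP luminescence in HEK-293 GP2 cells expressing human PTHR1 with IBMX; 0% is about no effect.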 The method in brief:
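Agonist readout: GloSensor cAMP luminescence, read after 15 min at room temperature. HEK-293-derived GP2 line carries PTHR1; compounds tested as a titration for 1 hr at 37C in presence of IBMX. M-PTH (1-15) served as control.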

Test [16] deals with Lysine-specific demethylase 5B (Homo sapiens) (UniProt Q9UGL1). Kind of test: Optimization screen for KDM5B Histone Demethylases FDH coupled qHTS against the LOPAC library (AID 1347166). Also: 0% is about no effect. Put shortly:
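KDM5BDeltaAP (200nM final) preincubated 10 min with compound, then 12.5uM H3K4Me3, 25uM a-ketoglutarate, ascorbate, Fe(II), NAD+ and FDH added; 50mM HEPES pH 7.5, 0.01% Tween-20. NADH fluorescence (340/450 nm) change over 30 min, room temperature.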

Test [17] can be described thus: qHTS for inhibitors of adenylyl cyclases using a fission yeast platform: a pilot screen against the NCATS LOPAC library (AID 1347410).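 Also: plate controls were DMSO vehicle for no effect and DPI positive control for full effect.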 Put shortly:
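Growth medium went into the plates first, then compounds were pinned (final up to 57 µM), then CHP2027 yeast were added. Plates were incubated overnight (18 h) at 30C in the dark, and GFP was measured by laser scanning cytometry.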

For test [18], the target named is Single-stranded DNA cytosine deaminase (Homo sapiens) (UniProt Q9GZX7). Kind of test: Validation qHTS assay for inhibitors of Activation Induced Cytidine Deaminase (AID): AID signal (AID 1347429). Also: % is scaled to controls: 0 for no effect and ±100 for the full control effect. The method in brief:
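Fluorescence at 540 nm excitation and 590 nm emission reports ssDNA cytosine deamination by AID, with UDG in the same well. Compound-treated reactions ran 4 hr at room temperature with DJC20/DJC23 substrate, followed by 30 min NaOH treatment.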

Test [19] in a line: Primary qHTS for inhibitors of La Crosse Virus (LACV) - induced cell death in SH-SY5Y cells (AID 1508616).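 Also: top concentration of the series differs between compounds; 0% = infected DMSO wells and 100% = uninfected DMSO wells; higher means more rescue of cells from virus-induced death.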 Put shortly: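 Protection against LACV-induced cell death is scored in SH-SY5Y cells exposed to compounds and virus (0.01 MOI) for 6 days. Data normalized to virus-infected DMSO wells and virus-free DMSO wells.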
Test [20] can be described thus: Cell Viability qHTS for small molecule stabilizers of the endoplasmic reticulum resident proteome (AID 1508629).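 Also: human SH-SY5Y neuroblastoma cells carrying the GLuc-SERCaMP reporter; compound exposure about 46 h in total before the viability read; % is scaled to controls: 0 for no effect and ±100 for the full control effect.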 The settings on record: cell viability counter-screen, 100 nM thapsigargin for final 4 h.
A further test addresses Papain (Carica papaya) (UniProt P00784). Kind of test: Primary qHTS assay for inhibitors of the protease papain (AID 1645873).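 Also: papain turnover of Z-FR-AMC read as the AMC fluorescence gain over 10 min; series mostly up to about 50 µM; % is scaled to controls: 0 for no effect and ±100 for the full control effect.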
The target of test [21] is Metallo-beta-lactamase type 2 (Klebsiella pneumoniae) (UniProt C7C422). The test is described as follows: qHTS to identify inhibitors of the New Delhi Metallo-beta-lactamase (NDM): assay validation screen against the NCATS LOPAC Collection (AID 1794843). The method in brief:
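NDM-1 at 2 nM final in 50 mM HEPES pH 7.0, 1 uM ZnSO4, 0.01% Tween20, preincubated with LOPAC compounds pinned in DMSO; 50 uM nitrocefin (stock) added. Hydrolysis read as absorbance at 485 nm in the plateau phase.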

Test [22] deals with Glutathione peroxidase 1 (Homo sapiens) (UniProt P07203). The test is described as follows: Primary qHTS Assay for Inhibitors of Recombinant Selenoprotein Glutathione Peroxidase 1 (GPX1) (AID 1845191). Also: nearly all actives have a fitted effect of over 65% in size. The method in brief:
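Recombinant GPX1 (10 nM final) was preincubated with compound for 30 min at room temperature, then reacted with 1 mM GSH, 0.5 mM CHP, 0.5 mM NADPH and 100 nM glutathione reductase; NADPH fluorescence (340/450 nm) was read at 0 and 15 min.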

The target of test [23] is Phospholipid hydroperoxide glutathione peroxidase GPX4 (Homo sapiens) (UniProt P36969). Kind of test: Primary qHTS Assay for Inhibitors of Recombinant Selenoprotein Glutathione Peroxidase 4 (GPX4) (AID 1845192). Also: nearly all actives have a fitted effect of over 65% in size. The settings on record: outcome: dose series up to 50 µM unless noted. Put shortly:
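GR-coupled readout: 100 nM GR, 1 mM GSH, 0.5 mM NADPH; NADPH fluorescence (ex 340/em 450 nm) read at t=0 and after 15 min RT. GPX4 200 nM, preincubated 30 min with compound; substrate 0.5 mM CHP.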

T2 sequence (P78324 whole entry, looked up): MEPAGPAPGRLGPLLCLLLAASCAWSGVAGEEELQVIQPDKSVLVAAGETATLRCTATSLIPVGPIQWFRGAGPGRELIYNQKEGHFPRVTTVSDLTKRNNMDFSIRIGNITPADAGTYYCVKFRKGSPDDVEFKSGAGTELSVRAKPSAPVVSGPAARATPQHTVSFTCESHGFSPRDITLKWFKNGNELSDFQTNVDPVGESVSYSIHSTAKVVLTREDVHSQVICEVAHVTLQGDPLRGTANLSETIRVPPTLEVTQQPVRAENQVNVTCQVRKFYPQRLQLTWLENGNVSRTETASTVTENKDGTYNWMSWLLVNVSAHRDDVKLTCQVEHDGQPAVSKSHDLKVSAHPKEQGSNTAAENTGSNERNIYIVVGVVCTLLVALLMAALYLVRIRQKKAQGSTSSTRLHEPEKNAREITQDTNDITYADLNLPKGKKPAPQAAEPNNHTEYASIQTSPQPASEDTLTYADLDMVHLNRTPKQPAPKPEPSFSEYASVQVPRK
T2 sequence (Q08722 whole entry, looked up): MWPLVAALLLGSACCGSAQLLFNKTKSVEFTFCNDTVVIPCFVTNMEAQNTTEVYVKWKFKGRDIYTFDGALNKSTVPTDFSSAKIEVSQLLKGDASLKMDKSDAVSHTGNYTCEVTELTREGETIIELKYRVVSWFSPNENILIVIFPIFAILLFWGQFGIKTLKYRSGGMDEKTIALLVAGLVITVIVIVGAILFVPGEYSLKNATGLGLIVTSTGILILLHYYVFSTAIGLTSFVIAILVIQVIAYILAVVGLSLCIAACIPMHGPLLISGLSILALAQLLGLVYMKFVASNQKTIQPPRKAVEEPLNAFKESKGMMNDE
T1 sequence (P35557 whole entry, looked up): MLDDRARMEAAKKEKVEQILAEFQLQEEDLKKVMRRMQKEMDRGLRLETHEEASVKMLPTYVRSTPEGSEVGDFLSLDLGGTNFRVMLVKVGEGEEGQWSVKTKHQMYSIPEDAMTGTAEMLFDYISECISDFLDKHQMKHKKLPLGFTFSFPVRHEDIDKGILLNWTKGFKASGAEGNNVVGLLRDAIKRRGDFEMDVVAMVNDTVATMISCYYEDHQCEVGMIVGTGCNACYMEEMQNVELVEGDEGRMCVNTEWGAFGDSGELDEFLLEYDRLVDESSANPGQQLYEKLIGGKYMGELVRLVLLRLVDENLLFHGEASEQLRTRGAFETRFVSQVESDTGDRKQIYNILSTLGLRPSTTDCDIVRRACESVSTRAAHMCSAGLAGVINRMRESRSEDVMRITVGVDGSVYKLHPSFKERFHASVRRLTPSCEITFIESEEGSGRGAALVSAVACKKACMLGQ
T1 sequence (Q14397 whole entry, looked up): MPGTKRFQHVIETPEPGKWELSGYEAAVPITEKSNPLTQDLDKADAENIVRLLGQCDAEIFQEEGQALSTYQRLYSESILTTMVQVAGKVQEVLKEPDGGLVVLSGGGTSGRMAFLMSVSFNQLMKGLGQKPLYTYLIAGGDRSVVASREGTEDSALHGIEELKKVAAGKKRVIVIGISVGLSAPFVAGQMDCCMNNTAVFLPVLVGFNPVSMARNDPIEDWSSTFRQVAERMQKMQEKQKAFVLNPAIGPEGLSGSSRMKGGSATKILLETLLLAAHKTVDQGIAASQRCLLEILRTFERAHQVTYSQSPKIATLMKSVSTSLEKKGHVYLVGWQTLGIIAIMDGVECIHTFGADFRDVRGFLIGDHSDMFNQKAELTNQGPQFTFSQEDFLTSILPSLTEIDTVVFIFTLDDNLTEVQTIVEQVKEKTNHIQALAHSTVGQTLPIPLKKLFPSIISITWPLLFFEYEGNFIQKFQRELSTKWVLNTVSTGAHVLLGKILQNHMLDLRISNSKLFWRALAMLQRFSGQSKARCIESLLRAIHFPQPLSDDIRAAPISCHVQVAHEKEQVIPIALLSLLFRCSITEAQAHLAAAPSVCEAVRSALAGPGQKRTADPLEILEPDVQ
Atrial natriuretic peptide receptor 2 (Homo sapiens), sequence (P20594 whole entry, looked up): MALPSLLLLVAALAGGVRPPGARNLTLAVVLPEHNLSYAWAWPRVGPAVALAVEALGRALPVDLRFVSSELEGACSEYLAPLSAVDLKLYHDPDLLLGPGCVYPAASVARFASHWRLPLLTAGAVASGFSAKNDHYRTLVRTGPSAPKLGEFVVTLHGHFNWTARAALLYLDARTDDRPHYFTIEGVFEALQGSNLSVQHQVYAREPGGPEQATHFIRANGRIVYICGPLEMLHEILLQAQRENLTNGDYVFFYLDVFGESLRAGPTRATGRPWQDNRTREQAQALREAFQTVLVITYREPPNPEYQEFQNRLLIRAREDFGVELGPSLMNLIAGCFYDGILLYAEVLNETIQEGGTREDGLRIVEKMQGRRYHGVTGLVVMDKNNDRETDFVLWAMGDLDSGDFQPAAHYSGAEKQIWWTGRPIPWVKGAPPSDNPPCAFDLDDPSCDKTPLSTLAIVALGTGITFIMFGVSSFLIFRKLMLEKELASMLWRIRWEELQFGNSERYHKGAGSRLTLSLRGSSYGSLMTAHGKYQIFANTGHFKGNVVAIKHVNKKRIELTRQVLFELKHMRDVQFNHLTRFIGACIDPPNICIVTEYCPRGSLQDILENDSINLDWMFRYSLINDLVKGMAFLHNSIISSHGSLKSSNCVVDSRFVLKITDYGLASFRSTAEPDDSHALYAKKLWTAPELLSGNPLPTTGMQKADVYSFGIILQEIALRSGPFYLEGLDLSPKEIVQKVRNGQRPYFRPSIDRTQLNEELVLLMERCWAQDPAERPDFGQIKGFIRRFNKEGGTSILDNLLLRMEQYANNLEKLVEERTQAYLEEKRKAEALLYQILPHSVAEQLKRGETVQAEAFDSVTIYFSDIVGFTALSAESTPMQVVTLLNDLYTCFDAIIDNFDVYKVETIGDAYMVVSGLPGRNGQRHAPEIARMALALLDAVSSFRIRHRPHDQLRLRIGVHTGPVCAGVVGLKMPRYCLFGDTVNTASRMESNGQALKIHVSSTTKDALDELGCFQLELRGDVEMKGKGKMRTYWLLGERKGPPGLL
Phospholipid hydroperoxide glutathione peroxidase GPX4 (Homo sapiens), sequence (P36969 whole entry, looked up): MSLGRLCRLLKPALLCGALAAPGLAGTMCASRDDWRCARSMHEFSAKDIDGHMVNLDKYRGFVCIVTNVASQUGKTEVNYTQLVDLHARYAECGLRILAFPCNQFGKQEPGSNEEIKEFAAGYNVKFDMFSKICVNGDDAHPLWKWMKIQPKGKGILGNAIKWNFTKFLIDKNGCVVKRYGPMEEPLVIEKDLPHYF
Atrial natriuretic peptide receptor 1 (Homo sapiens), sequence (P16066 whole entry, looked up): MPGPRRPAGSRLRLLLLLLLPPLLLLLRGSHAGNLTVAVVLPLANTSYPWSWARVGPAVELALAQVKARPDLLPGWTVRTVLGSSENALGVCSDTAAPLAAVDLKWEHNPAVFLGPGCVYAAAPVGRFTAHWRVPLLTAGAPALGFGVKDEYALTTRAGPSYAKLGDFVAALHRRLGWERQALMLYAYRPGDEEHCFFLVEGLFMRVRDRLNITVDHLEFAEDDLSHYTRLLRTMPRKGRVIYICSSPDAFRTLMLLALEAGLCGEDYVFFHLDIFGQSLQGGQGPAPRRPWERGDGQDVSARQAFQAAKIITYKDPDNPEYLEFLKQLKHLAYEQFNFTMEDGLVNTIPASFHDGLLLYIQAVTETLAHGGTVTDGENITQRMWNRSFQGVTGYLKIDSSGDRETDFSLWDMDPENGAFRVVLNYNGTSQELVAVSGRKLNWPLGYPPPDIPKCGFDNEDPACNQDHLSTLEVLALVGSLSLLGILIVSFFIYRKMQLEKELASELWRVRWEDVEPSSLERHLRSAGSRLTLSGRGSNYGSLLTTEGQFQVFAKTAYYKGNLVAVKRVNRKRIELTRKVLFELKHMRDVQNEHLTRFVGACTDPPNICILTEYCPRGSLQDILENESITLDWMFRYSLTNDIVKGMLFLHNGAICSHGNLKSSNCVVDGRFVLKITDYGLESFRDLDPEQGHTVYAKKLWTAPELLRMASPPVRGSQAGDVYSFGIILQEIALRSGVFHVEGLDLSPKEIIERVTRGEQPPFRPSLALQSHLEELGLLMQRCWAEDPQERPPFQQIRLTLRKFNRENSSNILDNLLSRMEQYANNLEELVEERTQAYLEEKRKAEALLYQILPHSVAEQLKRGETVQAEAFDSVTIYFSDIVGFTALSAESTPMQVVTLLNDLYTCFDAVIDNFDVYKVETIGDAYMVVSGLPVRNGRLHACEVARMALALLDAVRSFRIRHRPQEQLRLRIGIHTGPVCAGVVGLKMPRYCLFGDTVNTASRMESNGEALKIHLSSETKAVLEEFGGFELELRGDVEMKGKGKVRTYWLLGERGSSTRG
Single-stranded DNA cytosine deaminase (Homo sapiens), sequence (Q9GZX7 whole entry, looked up): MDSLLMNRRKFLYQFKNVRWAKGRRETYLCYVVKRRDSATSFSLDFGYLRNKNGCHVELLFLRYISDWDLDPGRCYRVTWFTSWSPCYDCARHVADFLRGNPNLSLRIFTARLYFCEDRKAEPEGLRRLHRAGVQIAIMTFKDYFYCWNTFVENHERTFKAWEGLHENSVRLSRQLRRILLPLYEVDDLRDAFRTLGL
Papain (Carica papaya), sequence (P00784 whole entry, looked up): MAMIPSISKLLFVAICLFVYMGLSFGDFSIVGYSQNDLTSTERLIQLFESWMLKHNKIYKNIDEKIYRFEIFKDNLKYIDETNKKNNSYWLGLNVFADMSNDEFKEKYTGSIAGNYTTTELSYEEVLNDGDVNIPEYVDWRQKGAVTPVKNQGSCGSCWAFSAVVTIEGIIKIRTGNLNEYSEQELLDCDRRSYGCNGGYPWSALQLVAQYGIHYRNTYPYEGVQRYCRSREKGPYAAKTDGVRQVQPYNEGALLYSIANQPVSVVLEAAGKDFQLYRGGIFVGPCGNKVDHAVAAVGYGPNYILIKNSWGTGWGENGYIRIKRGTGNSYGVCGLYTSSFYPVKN
Glutathione peroxidase 1 (Homo sapiens), sequence (P07203 whole entry, looked up): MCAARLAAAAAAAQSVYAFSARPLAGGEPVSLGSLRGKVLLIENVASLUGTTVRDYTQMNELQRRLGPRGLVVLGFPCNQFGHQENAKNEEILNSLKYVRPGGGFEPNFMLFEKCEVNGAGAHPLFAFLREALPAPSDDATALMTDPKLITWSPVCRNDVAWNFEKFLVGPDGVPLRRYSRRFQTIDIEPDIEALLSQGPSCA

`O=C1c2ccccc2C(=O)c2c(NCCc3ccc(O)cc3)ccc(NCCc3ccc(O)cc3)c21`: the call in [1], in [2], in test [4], in test [6], in test [7] and in test [8] was inactive. The result in [12], in test [13], in test [15], in test [16], in test [17] and in test [19] was inactive. Moreover, the Potency in [3] is 9.53 µM (active); in test [9] it was 11.7 µM (active); in [10], 12 µM (active); in [11], 13.1 µM (active); in [14], 1.85 µM (active). In addition, the Potency entry (in test [5]; in [18]; with Papain (Carica papaya); in [21]; in [22]; in test [23]) was “inactive” in each case. For the same molecule, in test [20], the max response is -20.2%.
